Assay outcomes from PubChem BioAssay.
Most compounds without a hit are left out; they make up all but 4.2% or so of the library.
DAX1 inh – inhibitors of DAX1 repression of SF-1 activated StAR promoter; HEK293T StAR-luciferase reporter, SF-1/DAX-1 repression relief; inhibition, % at 6.8 µM; 370,000 tested, 1.1% active;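 active means inhibition above the mean over all tested compounds plus 3 SD, cut at about 3.6% in these data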;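 further: 0% = DAX-1 cells with DMSO and 100% = cells lacking DAX-1 with DMSO; higher inhibition means more luminescence from relief of DAX-1 repression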
hgDAF-12 ag – activates the H. glycines DAF-12 receptor ligand-binding domain; HEK293 GAL4-hgDAF12 UAS-luciferase reporter, agonist luminescence; normalized to butyrate control; activation, % at 6.8 µM; 370,000 tested, 1.8% active; AID 687014;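 active means activation above a cutoff set at the mean of all screened compounds plus 3 SD, cut at about 10% in these data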;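 further: 0% = DMSO wells and 100% = sodium butyrate wells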
ssDAF12 agonist – activates DAF-12 receptor from parasite S. stercoralis. activation, % at 6.8 µM. HEK293 ssDAF-12/GRIP1 lit1-tk-luc reporter, luminescence; % of 3 µM dafachronic acid response. 370,000 tested, 1% active;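 active means activation above the mean over all tested compounds plus 3 SD, cut at about 0.9% in these data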;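 further: 0% = DMSO-only wells and 100% = 3 µM delta7-dafachronic acid wells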
SMARCA2 activ – increases SMARCA2 function in MMTV reporter cells. 370,000 tested, 1% active. activation, % at 9.1 µM. MG213 cells, MMTV-luciferase reporter, dexamethasone, overnight. AID 652017; in the data active means activation above about 7.8%;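 further: 0% = vehicle wells and 100% = reference activator wells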
hcDAF-12 act – activators of H. contortus DAF-12 nuclear receptor | 370,000 tested, 1.4% active | activation, % at 6.8 µM | HEK293 hcDAF-12 lit1-tk-luc reporter, luminescence; 0% DMSO, 100% Δ7-dafachronic acid;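 active means activation above the mean of all tested compounds plus 3 SD, cut at about 5.5% in these data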;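 further: 100% = response to 3 µM Δ7-dafachronic acid high control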
DAX1 inh confirm – confirmation of human DAX1 (NR0B1) inhibitors | shares compounds with DAX1 inh | HEK293T StAR-promoter luciferase reporter, SF-1/DAX-1 repression | inhibition, % at 6.8 µM | 2,400 tested, 87% active;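 active means inhibition above the average of every tested compound plus 3 SD, cut at about 3.8% in these data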;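 further: 0% = DAX-1 cells with DMSO and 100% = no DAX-1 control cells with DMSO; active compounds raise luminescence by relieving repression of the StAR reporter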
SF1 AF2mut Luc – nonselective inhibitor or artifact in SF-1 mutant DAX1 counter-screen | shares compounds with DAX1 inh | HEK293 StAR-luciferase, SF-1 AF2 mutant, luminescence | inhibition, % at 6.8 µM | 2,400 tested, 78% active | AID 652136;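 active means inhibition above the mean of all tested compounds plus 3 SD, cut at about 3% in these data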;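 further: 0% = DAX-1 transfected cells with DMSO and 100% = cells without DAX-1 with DMSO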
SMARCA2 act conf – SMARCA2 activation, confirmation screen. MG213 cells, MMTV-luciferase with dexamethasone, luminescence, overnight; MG213 cells expressing E1A, Rb sequestered; DMSO wells 0%, reference activator 100%. shares compounds with SMARCA2 activ. activation, % at 9.1 µM. 3,500 tested, 30% active. AID 652260;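 active means activation above its plate's cutoff, the mean activation of tested wells plus 3 SD, cut at about 7.9% in these data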
VP16 Luc act – GAL4-VP16 reporter activation counter-screen | shares compounds with SMARCA2 activ | HEK293 GAL4-VP16 pG5luc reporter, luciferase luminescence; scaled: DMSO wells 0%, SAHA wells 100% | activation, % at 9.1 µM | 3,500 tested, 41% active | AID 686939;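 active means activation above the solvent-only control well mean plus 3 SD, averaged across control plates, cut at about 5.2% in these data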
LXRb hcDAF ctr – activates human LXR-beta, counter-screen for hcDAF-12 agonists. shares compounds with hcDAF-12 act. HEK293 Gal4-LXR tk-luc reporter, luminescence, 24 h; normalized: DMSO 0%, positive control 100%. activation, % at 6.8 µM. 3,400 tested, under 10 active. AID 743027;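 active means mean percent activation of the reporter above a cutoff set as the average over tested compounds plus their standard deviation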
Target sequence (P55055 whole entry, looked up, the tested form may be a part): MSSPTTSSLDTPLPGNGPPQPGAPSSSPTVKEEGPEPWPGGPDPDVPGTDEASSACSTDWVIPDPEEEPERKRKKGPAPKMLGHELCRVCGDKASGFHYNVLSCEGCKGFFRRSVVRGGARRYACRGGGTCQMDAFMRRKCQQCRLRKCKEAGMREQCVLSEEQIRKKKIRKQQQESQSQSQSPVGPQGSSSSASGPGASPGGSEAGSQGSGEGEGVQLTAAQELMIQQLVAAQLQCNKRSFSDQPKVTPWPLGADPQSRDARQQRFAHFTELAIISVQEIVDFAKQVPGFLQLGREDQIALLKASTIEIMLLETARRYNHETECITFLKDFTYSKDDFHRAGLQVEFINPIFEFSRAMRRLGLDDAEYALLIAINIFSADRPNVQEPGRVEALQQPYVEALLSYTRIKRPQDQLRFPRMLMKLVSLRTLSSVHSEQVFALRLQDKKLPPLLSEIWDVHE
hcDAF12 conf – hcDAF-12 agonism, confirmation assay; AID 743032; 3,400 tested, 61% active; HEK293 hcDAF-12 lit1-tk-luc reporter, luminescence; % of Δ7-dafachronic acid response; shares compounds with hcDAF-12 act; activation, % at 6.8 µM;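 active means mean activation across triplicate tests above the threshold derived from the earlier primary screen, cut at about 5.5% in these data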;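 further: 0% = DMSO only wells and 100% = 3 µM Δ7-dafachronic acid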
hgDAF12 ag – hgDAF-12 agonism, confirmation assay. AID 743050. shares compounds with hgDAF-12 ag. 3,300 tested, 80% active. activation, % at 6.8 µM. HEK293 GAL4-hgDAF12 luciferase reporter, agonist mode; percent of butyrate response;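 active means mean activation over triplicate wells above the hit cutoff derived from the earlier primary screen, cut at about 11% in these data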;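 further: 0% = DMSO low control and 100% = 2 mM sodium butyrate high control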
LXRb DAF12 ctr – activates human LXR-beta, counter-screen for DAF-12 agonists | activation, % at 6.8 µM | 3,300 tested, under 10 active | AID 743051 | HEK293 Gal4-LXR luciferase reporter, 24 h | shares compounds with hgDAF-12 ag;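 active means mean activation of the triplicate above a set limit carried over from the primary screen, none filed active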
* marks the source's active call; other numbers are inactive results; nt = no result given.

SMILES | DAX1 inh | hgDAF-12 ag | ssDAF12 agonist | SMARCA2 activ | hcDAF-12 act | DAX1 inh confirm | SF1 AF2mut Luc | LXRb hcDAF ctr | hcDAF12 conf | hgDAF12 ag | LXRb DAF12 ctr | others
COc1ccc(-c2ccc(C(=O)Nc3ccccc3)c3occc23)c(C)c1 | 6.7* | 20.0* | 0.0 | -4.4 | 1.6 | 10.4* | 4.2* | nt | nt | 11.1* | 1.0
CCCCCCc1c[nH]c2ccc(O)c(-c3ccccc3)c12 | 0.5 | -1.9 | -1.2 | -4.0 | -1.9 | nt | nt | nt | nt | nt | nt
COc1cc(SC)ccc1C(=O)Nc1nccs1 | 4.7* | 17.0* | 1.3* | 6.0 | 11.5* | 15.2* | 5.6* | 2.2 | 13.6* | 16.6* | 1.0
COc1ccc(CCc2ccc3ccccc3n2)cc1 | 5.7* | 14.2* | -0.5 | 1.9 | 3.1 | 12.8* | 6.8* | nt | nt | 11.7* | 0.7
O=C(Cc1ccccc1)Nc1ccc(N2CCCCC2)cc1 | 5.1* | 24.9* | 1.7* | 5.5 | 5.5 | 13.6* | 7.3* | nt | nt | 17.6* | 0.9
COCCCNc1ccn2nc(-c3cccc(Cl)c3)cc2n1 | 5.3* | 21.0* | 0.5 | 2.9 | 8.5* | 13.3* | 4.8* | 1.9 | 9.2* | 20.9* | 1.2
COCCCN=Cc1c(C)[nH]n(-c2ccc(Br)c(C)c2)c1=O | 7.0* | 17.6* | 0.6 | 3.6 | 7.6* | 16.0* | 5.2* | 1.7 | 11.2* | 9.6 | 1.2
O=C(Nc1nc2ccccc2s1)c1ccc(F)cc1 | 4.7* | 15.9* | 1.8* | 2.1 | 7.8* | 8.0* | 4.3* | 1.6 | 8.8* | 19.8* | 1.2
COc1ccc(CNS(=O)(=O)c2cc(Br)ccc2Br)c(OC)c1 | 0.5 | -1.2 | -0.5 | -0.2 | -0.5 | nt | nt | nt | nt | nt | nt
CCOC(=O)[C@@]12CCCC3=C1N(CCC3)C(=O)[C@H]2CC(=O)NCc1cccc2ccccc12 | 0.6 | -0.1 | -1.6 | -2.0 | -1.4 | nt | nt | nt | nt | nt | nt
Cc1cc(C)n2nc(S(=O)(=O)N(C)Cc3ccccc3)nc2n1 | -0.1 | -0.6 | -1.6 | 2.7 | -1.1 | nt | nt | nt | nt | nt | nt
CC(C)NC(=O)N[C@H]1C[C@@H]2O[C@H](CO)CC[C@@H]2O[C@@H]1CCc1ccc(-c2ccccc2F)cc1 | -0.4 | -0.6 | -0.6 | 0.4 | -0.2 | nt | nt | nt | nt | nt | nt
CCCc1nc2c3ccccc3ccn2c1Cc1ccc(C)cc1 | 6.0* | 17.5* | 2.3* | 2.8 | 11.6* | 8.0* | 4.3* | 0.9 | 13.0* | 11.2* | 0.6
COCc1cc(N2CCNC[C@H]2C)ccc1N1CCN(Cc2ccccc2)[C@H](C)C1 | 0.2 | -0.9 | -0.4 | -0.1 | -0.2 | nt | nt | nt | nt | nt | nt
CCOC(=O)c1sc(NC(=O)Nc2ccccc2Cl)cc1C | 7.8* | 19.9* | 1.1* | 1.2 | 14.5* | 13.6* | 7.5* | 1.6 | 6.1* | 24.4* | 1.4
Cc1ccc2c(c1)C(=O)CC(c1ccccc1)S2 (stereo unspecified) | 19.0* | 19.5* | 1.5* | 4.7 | 7.7* | 12.6* | 7.4* | 1.5 | 6.5* | 18.7* | 0.9
COc1ccc(-c2ccc3ccccc3n2)cc1 | 11.7* | 23.7* | 0.9 | 5.6 | 9.6* | 19.8* | 8.7* | 1.6 | 10.8* | 17.3* | 1.3
NC(=O)c1ccccc1N/C=C/C(=O)c1ccccc1 | 5.8* | 13.3* | 0.1 | 8.0* | 5.2 | 11.9* | 5.4* | nt | nt | 16.0* | 0.8 | SMARCA2 act conf=11.4*;VP16 Luc act=9.8*
C=CCNc1ncnc2c1cnn2-c1ccc(Cl)cc1 | 8.8* | 15.0* | 0.0 | 11.7* | 3.6 | 15.9* | 8.1* | nt | nt | 26.7* | 1.0 | SMARCA2 act conf=8.3*;VP16 Luc act=11.5*
O=C(NCCc1ccccc1)OCc1cn(-c2ccc(F)c(F)c2)nn1 | 0.3 | 1.9 | -1.0 | -0.1 | 0.6 | nt | nt | nt | nt | nt | nt
COc1ccc(NC(=O)CCN2C(=O)c3ccccc3C2=O)c(OC)c1 | -0.4 | -1.1 | -1.6 | -2.6 | -3.6 | nt | nt | nt | nt | nt | nt
CCOC(=O)[C@]12CCCCC/C=C\1N(CCc1ccc(Cl)cc1)C(=O)[C@H]2CC(=O)NCCC(C)C | -0.7 | -1.9 | -0.7 | -1.4 | -2.7 | nt | nt | nt | nt | nt | nt
Cc1csc(NC(=O)c2cc3ccccc3o2)n1 | 8.6* | 17.5* | 2.5* | 4.2 | 12.0* | 15.1* | 6.1* | 1.5 | 8.9* | 19.5* | 1.2
O=C(C(=O)N1CCC(CNS(=O)(=O)c2ccc(F)cc2)CC1)c1cc2ccccc2o1 | -0.9 | -2.4 | -1.2 | -0.8 | -0.6 | nt | nt | nt | nt | nt | nt
c1coc(-c2nnc3n2N=C(c2ccc4c(c2)OCO4)CS3)c1 | -1.4 | 0.3 | -1.4 | -4.3 | -1.7 | nt | nt | nt | nt | nt | nt
SMILES | DAX1 inh | hgDAF-12 ag | ssDAF12 agonist | SMARCA2 activ | hcDAF-12 act | DAX1 inh confirm | SF1 AF2mut Luc | LXRb hcDAF ctr | hcDAF12 conf | hgDAF12 ag | LXRb DAF12 ctr | others
C=CCn1c(Cc2cccs2)nnc1SCC(=O)Nc1ccc(OCc2ccccc2)cc1 | -1.9 | 3.8 | -1.5 | -4.3 | -3.0 | nt | nt | nt | nt | nt | nt
Cc1cccc(NC(=S)NCCC(C)C)c1 | -0.1 | 2.2 | -1.3 | 1.7 | 0.9 | nt | nt | nt | nt | nt | nt
O=C(Nc1ncccc1O)c1cc2ccccc2o1 | 26.9* | 38.6* | 0.8 | 6.0 | 8.6* | 27.4* | 14.0* | 1.3 | 5.1 | 29.2* | 0.7
Cc1cc(N2CCN(C(=O)Oc3ccc(-c4ccccc4)cn3)CC2)c2ccccc2n1 | -5.9 | -7.5 | -2.9 | -6.8 | -7.4 | nt | nt | nt | nt | nt | nt
Cc1cc(C(=O)CSc2nnc(C3CC3)n2C2CC2)c(C)n1C(C)C | 0.1 | 0.1 | -1.5 | -2.4 | -0.2 | nt | nt | nt | nt | nt | nt
CCn1c(C)cc(C=C2C(=O)c3ccccc3C2=O)c1C | 5.6* | 18.2* | 4.4* | 7.3 | 16.6* | 15.1* | 8.0* | 2.2 | 14.6* | 15.1* | 1.3
Cc1c(C(=O)NCc2cccc(C(F)(F)F)c2)sc(=O)n1Cc1ccccc1F | -0.5 | -2.3 | -0.5 | -1.5 | 0.4 | nt | nt | nt | nt | nt | nt
